E coli growth-1: reduces bacterial viability in AddAB counter-screen | hit rate 0.27% among 330,000 | AID 449728 | inhibition, % at 11.9 µM | E. coli V3065 growth, OD600 absorbance, 18 h;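 active means inhibition above the campaign's mean inhibition across all tested compounds plus 3 SD, cut at about 9.9% in these data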;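 further: uninfected addAB+ strain grown without phage in ampicillin broth; 0% = DMSO wells and 100% = ciprofloxacin 0.95 µg/ml wells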
phage Ecoli inh: E. coli growth loss with phage present. growth absorbance. inhibition, % at 11.9 µM. hit rate 0.26% among 360,000. AID 651602; in the data active means inhibition above about 11%
AddAB inh: less growth of phage-infected E. coli with AddAB; E. coli expressing H. pylori AddAB, absorbance growth; inhibition, % at 11.9 µM; hit rate 0.29% among 330,000; in the data active means inhibition above about 12%;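 further: 0% = vehicle wells of infected cells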
E coli growth-2: blocks Escherichia coli growth; OD600, 23 h; active compounds read low; OD600 absorbance (no concentration beside the values); hit rate 0.21% among 330,000; AID 1053175;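 active means OD600 absorbance below the run mean of sample wells minus 3.6 SD, in any replicate, cut at about 0.56 in these data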
Tat export inh: E. coli Tat transport inhibition. E. coli MC4100 TorA-mCherry Tat export, fluorescence. hit rate 0.036% among 340,000. inhibition, % at 10 µM;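 active means mean replicate inhibition at least 50% and at least half of replicates individually reaching 50%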;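 further: exported cargo escapes ClpAP degradation while cytoplasmic cargo is degraded and loses fluorescence; 0% = median of neutral control wells and 100% = median of NaSCN control wells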
* = called active by the depositor; . = not tested or not shown. Hits are enriched below; roughly 0.5% of the tested compounds scored in any of these assays.

SMILES	E coli growth-1	phage Ecoli inh	AddAB inh	E coli growth-2	Tat export inh
Cc1nnc(SCC2=C(C(=O)O)N3C(=O)C(NC(=O)COc4ccc(F)cc4)C3SC2)s1 (configuration not stated)	-3	3	1	0.55*	-2
CCn1cc(C(=O)O)c(=O)c2cnc(N3CCN(C(=S)NC(=O)c4ccc(Cl)cc4)CC3)nc21	4	.	4	0.43*	.
COc1ccc(S(=O)(=O)NN=Cc2ccc([N+](=O)[O-])o2)c(OC)c1	.	.	.	0.51*	.
CCCCCCCCCn1c2c(c(=N)c3c1CCC3)CCCC2	.	.	.	0.43*	30
O=C1NCCn2ccc(=O)cc21	0	0	1	0.68	-2
O=C(NN=Cc1ccc([N+](=O)[O-])o1)C(O)c1ccccc1 (configuration not stated)	.	.	.	0.44*	.
Nc1c(Cl)ncnc1NN=Cc1ccccn1	.	.	.	0.44*	.
Cc1c(C(=O)N2CCN(c3ccc(F)cc3)CC2)sc2ncnc(N3CCN(c4ccccn4)CC3)c12	-1	1	2	0.71	14
Cc1ccc(Nc2cc(C)nn2-c2nc(C)cc(=O)[nH]2)cc1	2	.	2	0.49*	-14
COc1ccc(C(=O)NCC(C)NC(=O)c2ccc(OC)cc2)cc1 (configuration not stated)	0	0	2	0.62	-5
C=CCNC(=S)NN=C(C)c1ccccn1	.	.	.	0.53*	.
CN(C)S(=O)(=O)c1ccc(NC(=O)c2ccc(Br)o2)cc1	9.8*	.	7	0.64	-1
COc1ccc(CC(=O)OCC(=O)N2CCN(S(=O)(=O)c3ccc(C)cc3C)CC2)cc1	-2	1	0	0.66	-2
COc1ccc(C=NNc2cc(C)nc3ccccc23)cc1	.	.	.	0.49*	.
O=C(NNC(=O)c1cc(Br)ccc1Cl)c1csc(N2CCOCC2)n1	-3	-1	3	0.73	5
CCOC(=O)NN=Cc1ccc([N+](=O)[O-])o1	.	.	.	0.45*	.
CCOc1ccc(NC(=O)C2CCCN(S(=O)(=O)c3cnc[nH]3)C2)cc1 (configuration not stated)	0	.	0	0.69	-2
CN(C)CC(=O)c1c(N)n(Cc2ccccc2)c(=O)n(C)c1=O	0	-2	5	0.54*	-2
CC(C)OCC(O)CCc1n[nH]c(=S)n1-c1ccccc1 (configuration not stated)	0	2	1	0.65	-6
O=C(O)c1cccc(Sc2ccc(Br)cc2C(=O)O)c1	0	3	0	0.72	-9
CCCCCCCCCCCCCCCC[N+](C)(C)CCN(Cc1ccc(OC)cc1)c1ncccn1	6	.	1	.	54*
NCCOc1ccc(C23CC4CC(CC(C4)C2)C3)cc1	0	4	-2	0.47*	8
COc1cccc(-c2cnc(C(O)c3ccc(F)c(F)c3)[nH]2)c1 (configuration not stated)	.	5	.	.	.
COc1ccc2nc(C)cc(NN=Cc3ccccc3)c2c1	.	.	.	0.44*	.
CCn1cc(C(=O)N[C@H](C)c2ccccc2)c(=O)c2cc(F)c(N3CCN(C)CC3)cc21	-1	-2	2	0.72	12
SMILES	E coli growth-1	phage Ecoli inh	AddAB inh	E coli growth-2	Tat export inh
Cc1ccc(/C=N/NC(=O)c2cc3c(ccc4ccccc43)o2)cc1[N+](=O)[O-]	0	3	-4	.	11
CCN1/C(=C/c2ccc3ccccc3[n+]2CC)C=Cc2ccccc21	11*	12*	10	.	-15
O=C1CN(N=Cc2ccc([N+](=O)[O-])o2)C(=O)N1	.	.	.	0.46*	.
C/C=N/NC(=O)c1cc(Br)ccc1O	0	2	1	.	-3
C/C(C=NNc1nc2ccccc2[nH]1)=C\c1ccccc1	.	.	.	0.51*	.
Nc1c(-c2ccccc2)cnc2c(-c3ccccc3)cnn12	0	5	1	0.7	-2
O=C(NN=Cc1ccc2c(c1)OCO2)c1ccc(Cn2cc([N+](=O)[O-])cn2)o1	.	.	.	0.69	.
CCn1cc(C(=O)O)c(=O)c2cc(F)c(NN=Cc3ccccc3[N+](=O)[O-])cc21	.	.	.	0.7	.
O=C(COc1ccc(S(=O)(=O)N2CCCC2)cc1)N1CCCCC1	-1	2	4	0.69	-4
CC(C)N1CCc2c(sc(NC(=O)c3ccc(S(=O)(=O)N4CCc5ccccc54)cc3)c2C(N)=O)C1	-1	.	1	0.72	62*
FC(F)(F)c1cccc(NC(=S)Nc2ccc(Cl)c(Cl)c2)c1	0	6	1	0.4*	-6
CCC[C@@H](CN1CCC[C@H]1CN1C(N)=NC[C@H]1CC(C)C)N1C[C@@H]([C@H](C)CC)N(CCCC2CCCC2)C1=N	5	4	3	0.43*	-1
O=c1[nH]sc2ccccc12	.	4	.	0.066*	-1
CC(C)C(=O)NC(Nc1cccc([N+](=O)[O-])c1)C(Cl)(Cl)Cl (configuration not stated)	1	4	-1	0.72	-16
CCCCCCn1ccc(=N)cc1	-1	1	4	0.77	3
Cc1ccc(NC(=O)CCC(=O)N/N=C/c2ccc([N+](=O)[O-])o2)cc1C	7	4	7	.	1
Cc1ccc(C=NNC(=O)CSc2nnc(-c3ccc(Cl)cc3)n2-c2ccc(Cl)cc2)o1	.	.	.	0.69	.

Screens as filed in PubChem.
